These results are taken from the supplement of paper PMC9262897, “Low-cost anti-mycobacterial drug discovery using engineered E. coli” (Nature Communications, 2022).

The test system of this experiment is E. coli TESEC Mtb Alr. The experiment in a line: growth (OD600 after 10 h); higher = more growth (less inhibition). As to conditions: compound 0.1 mM. The method, then:
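TESEC Mtb Alr E. coli, or the Alr+ wild-type control, in 384-well plates with Prestwick library compounds at 0.1 mM and 1% DMSO, across arabinose induction levels of 1E3 to 1E7 nM. Growth is read as OD600 after 10 h at 37 °C in triplicate biological replicates.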

Setting [1] is: arabinose 1000 nM, raw OD600 reference: median of DMSO wells 0.294, cell-free background 0.041.
Setting [2] is: arabinose 10000 nM, raw OD600 reference: median of DMSO wells 0.264, cell-free background 0.041.
Setting [3] is: arabinose 100000 nM, raw OD600 reference: median of DMSO wells 0.201, cell-free background 0.041.
Setting [4] is: arabinose 1000000 nM, raw OD600 reference: median of DMSO wells 0.193, cell-free background 0.041.
Setting [5] is: arabinose 10000000 nM, raw OD600 reference: median of DMSO wells 0.146, cell-free background 0.041.

Structures are written as SMILES. Counter-ions that a name gives are not always drawn. ± gives the standard deviation of the averaged measurements.

For the compound `CCN(CC)C(C)C(=O)c1ccccc1` (stereo not given) [Amfepramone hydrochloride], the growth reads like this: under setting [1], 0.259 ± 0.051; under setting [2], 0.261 ± 0.014; under setting [3], 0.179 ± 0.027; under setting [4], 0.187 ± 0.0038; under setting [5], 0.141 ± 0.0089.
In the same order, the values of `COc1cc([C@@H]2c3cc4c(cc3[C@H](O)[C@H]3COC(=O)[C@H]23)OCO4)cc(OC)c1OC` [Podophyllotoxin] are 0.298 ± 0.016, 0.271 ± 0.0092, 0.168 ± 0.012, 0.163 ± 0.0082 and 0.1495 ± 0.0008.
The matching figures for `COc1ccc(CCN2CCC(Nc3nc4ccccc4n3Cc3ccc(F)cc3)CC2)cc1` [Astemizole]: 0.0406 ± 0.00056, 0.04013 ± 0.00025, 0.0411 ± 0.0019, 0.04007 ± 0.00031 and 0.0404 ± 0.0002.
The matching figures for `C[C@]12CC[C@H](O)C[C@H]1CC[C@@H]1[C@@H]2CC[C@]2(C)[C@@H](C3=CC(=O)OC3)CC[C@]12O` [Digitoxigenin]: 0.197 ± 0.0049, 0.251 ± 0.0094, 0.117 ± 0.0044, 0.0923 ± 0.0033 and 0.126 ± 0.0021.
With `CC(C)C[C@H](CN)CC(=O)O` [Pregabalin], the growth by setting is: under setting [1], 0.291 ± 0.0063; under setting [2], 0.273 ± 0.013; under setting [3], 0.178 ± 0.022; under setting [4], 0.223 ± 0.015; under setting [5], 0.134 ± 0.0081.
The matching figures for `CC(=O)O[C@H]1C[C@H](O[C@H]2[C@@H](O)C[C@H](O[C@H]3[C@@H](O)C[C@H](O[C@H]4CC[C@@]5(C)[C@H](CC[C@@H]6[C@@H]5C[C@@H](O)[C@]5(C)[C@@H](C7=CC(=O)OC7)CC[C@]65O)C4)O[C@@H]3C)O[C@@H]2C)O[C@H](C)[C@H]1O[C@@H]1O[C@H](CO)[C@@H](O)[C@H](O)[C@H]1O` [Lanatoside C]: 0.261 ± 0.024, 0.26 ± 0.0028, 0.295 ± 0.031, 0.19 ± 0.0089 and 0.243 ± 0.024.
In the same order, the values of `COc1ccc(C(=O)N2CCCC2=O)cc1` [Aniracetam] are 0.3088 ± 0.0018, 0.246 ± 0.01, 0.236 ± 0.021, 0.172 ± 0.0084 and 0.167 ± 0.0026.
The matching figures for `NCC(O)c1ccc(O)cc1` (racemic) [(+,-)-Octopamine hydrochloride]: 0.325 ± 0.02, 0.268 ± 0.011, 0.194 ± 0.012, 0.179 ± 0.0096 and 0.162 ± 0.0021.
